High-throughput results from PubChem BioAssay.
JMJD2A Tudor inh – JMJD2A Tudor domain (human) inhibition | AID 504339 | AlphaScreen JMJD2A-Tudor / H3K4me3 peptide binding | Potency, µM (top dose mostly 114 µM), most hits filed as inhibitors | 4.4% of 390,000 active; further: nearly all actives have a fitted effect of over 50% in size
BAZ2B block – inhibitors of human BAZ2B bromodomain. Potency, µM (highest dose often 114 µM), hits mostly inhibitors. Q9UIF8. AlphaScreen BAZ2B-H3K14Ac peptide displacement. 4.4% of 360,000 active; further: nearly all actives have a fitted effect of over 60% in size
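Compounds, titrated to a top concentration of 110 uM, were incubated 30 min at room temperature with preformed BAZ2B/acetyl-K14 H3 peptide complex (50 nM each). Proximity signal was measured by AlphaScreen after 20 min with beads.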
HP1b chromo inh – blocks HP1-beta chromodomain binding to methylated histone tails | P83916 | AlphaScreen HP1-beta / biotin-H3K9me3 peptide binding | Potency, µM (highest dose often 114 µM), most hits filed as inhibitors | 0.56% of 390,000 active | AID 540317; further: nearly all actives have a fitted effect of over 70% in size
Target sequence (P83916 whole entry, looked up): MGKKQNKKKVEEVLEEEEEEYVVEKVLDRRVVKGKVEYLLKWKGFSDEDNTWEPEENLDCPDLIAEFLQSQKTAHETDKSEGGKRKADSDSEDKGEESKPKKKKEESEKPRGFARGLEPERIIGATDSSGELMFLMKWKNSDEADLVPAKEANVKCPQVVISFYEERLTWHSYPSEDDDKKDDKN
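Compound inhibition of the preformed complex between 50 nM HP1-beta and 50 nM biotinylated H3K9me3 peptide was read by AlphaScreen. Buffer was PBS pH 7.4 with 0.01% Tween-20. Incubations ran 30 min at room temperature, with 10 ug/mL donor/acceptor beads.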
CtBP-E1A blk – blocks the CtBP interaction with E1A. AlphaScreen GST-E1A/His-CtBP binding, 1536-well; hits give low values. activity change, % (no concentration beside the values). 0.49% of 340,000 active; in the data active means activity change below about -65%; inconclusive means mostly about -30% to -63%
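Protein mix (5X: 125 nM each GST-E1A, His-CtBP) was incubated with pinned compound 2 h at 37 deg C in dark, in 50 mM Tris pH 8.0 buffer with 300 mM NaCl. Glutathione donor and nickel acceptor beads followed; AlphaScreen signal read after 1 h.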
Six1-Eya2 inh – inhibitors of human Six1/Eya2 interaction | Q15475+O00167 | AlphaScreen GST-Six1/His-Eya2 binding, biochemical; hits give low values | activity change, % (no concentration beside the values) | 0.56% of 360,000 active; in the data active means activity change below about -65%; inconclusive means mostly about -30% to -63%
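Compounds are tested against tagged Six1 and Eya2 proteins bridged by glutathione donor and nickel acceptor beads; after a one-hour incubation at 37 °C without light, AlphaScreen emission is recorded.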
G9a inh – inhibitors of human histone lysine methyltransferase G9a | Q96KQ7 | G9a H3K9 monomethylation, AlphaScreen, 2 h | Potency, µM (highest dose often 102 µM), usual class: inhibitors | 8.8% of 350,000 active | AID 504332; further: nearly all actives have a fitted effect of over 75% in size
Target sequence (Q96KQ7 913-1193 limits assumed): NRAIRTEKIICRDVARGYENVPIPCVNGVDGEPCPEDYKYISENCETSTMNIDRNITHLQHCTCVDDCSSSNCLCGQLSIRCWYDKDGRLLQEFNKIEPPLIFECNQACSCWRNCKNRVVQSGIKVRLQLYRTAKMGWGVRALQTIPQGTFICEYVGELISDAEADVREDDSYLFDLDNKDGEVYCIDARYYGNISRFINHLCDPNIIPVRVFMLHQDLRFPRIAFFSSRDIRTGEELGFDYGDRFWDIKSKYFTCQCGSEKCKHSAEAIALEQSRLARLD
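Enzyme 20 nM + cpd, 15 min RT; add b-H3K9 pep 500 nM / SAM 20 uM; 2 h RT; anti-H3K9me1 Ab 0.5 ug/mL + SA donor / anti-rabbit acceptor beads 20 ug/mL each, 10 min; AlphaScreen read.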
Each line names hits and unclear results; the compound was inactive in the other large screens; ! = a repeat was not active. Hits are enriched below; roughly 10% of the tested compounds scored in any of these assays. Unless noted, the call rests on the fitted dose curve; in most records, active means well fitted inhibition curve with a large enough effect; inconclusive means small, poorly fitted or top-dose-only effect; inactive means no such curve, though single readings can be large or run the other way.

Cn1c(=O)n(Cc2ccccc2)c(=O)c2c1nc1n2CCCN1CCc1ccccc1	JMJD2A Tudor inh inconclusive, BAZ2B block inconclusive, HP1b chromo inh inconclusive, CtBP-E1A blk inconclusive, Six1-Eya2 inh inconclusive, G9a inh 50µM
Cc1cccc(C)c1NC(=O)CCCN1CC(C)OC(C)C1 (stereo not given)	none
CCC(C)OC(=O)/C(C#N)=C\c1ccc(-c2cccc(C(F)(F)F)c2)o1 (stereo not given)	none (no result: CtBP-E1A blk, Six1-Eya2 inh)
COc1ccc(S(=O)(=O)N2CCCOC2CNC(=O)C(=O)NCCCn2ccnc2)cc1OC (stereo not given)	BAZ2B block 71µM
COc1cccc(-c2nc(NCc3ccccc3)c3ccccc3n2)c1O	none
C=CCN=C1N[C@@H](c2cccc(C(F)(F)F)c2)C(C(=O)OC)=C(C)N1CC	JMJD2A Tudor inh inconclusive, BAZ2B block inconclusive, G9a inh 28µM!
CCOC(=O)c1oc2nc(C)c3c(c2c1N)CC(C)(C)OC3	JMJD2A Tudor inh 16µM, HP1b chromo inh inconclusive, G9a inh inconclusive
CC1(C(=O)NS(=O)(=O)c2cccc(F)c2)CCN1C(=O)CC1CCCCC1 (stereo not given)	none (no result: JMJD2A Tudor inh, BAZ2B block, HP1b chromo inh, G9a inh)
Cc1cc(C)cc(Oc2cc(NC(=O)c3cn(C)nc3C)cc([N+](=O)[O-])c2)c1	none
COC(=O)/C(=N/Nc1cccc(C)c1)N1CCCc2ccccc21	BAZ2B block inconclusive, G9a inh inconclusive
NN1C(=O)/C(=C\c2ccco2)SC1=S	JMJD2A Tudor inh inconclusive, BAZ2B block 44.7µM, G9a inh 25.1µM
O=C(O)c1ccc(/C=N/N2CCN(Cc3ccc(Cl)cc3)CC2)cc1	none (no result: G9a inh)
COc1ccc(C(=O)/C=C/c2ccc(O)cc2)c(O)c1C/C=C(\C)CCC=C(C)C	JMJD2A Tudor inh 28µM (no result: BAZ2B block, G9a inh)
O=C(COC(=O)CNC(=O)C1CCCCC1)NC1CCCC1	none (no result: BAZ2B block, CtBP-E1A blk, Six1-Eya2 inh, G9a inh)
Oc1c(Br)cc(/C=N/n2c(-c3ccccc3)n[nH]c2=S)c(O)c1Br	JMJD2A Tudor inh 3.98µM, Six1-Eya2 inh inconclusive, G9a inh 0.398µM (no result: CtBP-E1A blk)
COc1ccc(/C=C2\SC(=S)N(c3cccnc3)C2=O)cc1	none (no result: CtBP-E1A blk)
COC(=O)c1ccccc1NC(=O)Cn1c(CCC(=O)O)ccc1-c1ccc(C)cc1	JMJD2A Tudor inh inconclusive, BAZ2B block inconclusive, G9a inh inconclusive (no result: CtBP-E1A blk, Six1-Eya2 inh)
O=C(NCc1ccc(F)cc1)c1ccc2c(O)c(S(=O)(=O)c3ccccc3)c(=O)[nH]c2c1	G9a inh inconclusive (no result: CtBP-E1A blk, Six1-Eya2 inh)
O=C(CNc1cccc2ccccc12)N/N=C/c1ccc(OC(=O)/C=C/c2ccco2)cc1	JMJD2A Tudor inh inconclusive, CtBP-E1A blk -79.3, Six1-Eya2 inh inconclusive
CCOc1ccc(Br)cc1S(=O)(=O)N1CCCN(C)CC1	G9a inh 50.1µM
CCOC(=O)C(Cc1ccc(NC(=O)/C(=C/c2ccc(OC(C)=O)cc2)NC(C)=O)cc1)N1C(=O)c2ccccc2C1=O (stereo not given)	JMJD2A Tudor inh 89µM
CC1(C)Cc2c(cnn2-c2ccc(F)cc2)C(NC(=O)CN2CCCC2=O)C1 (stereo not given)	none
Cc1cccc(CNC(=O)c2ccc(N3Cc4ccccc4Oc4ncccc43)s2)c1	none (no result: CtBP-E1A blk, Six1-Eya2 inh)
CCOC(=O)c1[nH]c(C)c(/C(O)=C2\C(=O)C(=O)N(CCCn3ccnc3)C2c2ccncc2)c1C (stereo not given)	JMJD2A Tudor inh 35.5µM, BAZ2B block inconclusive, G9a inh 50.1µM
O=C(CSc1nnc(COc2ccc(Cl)cc2)o1)Nc1ccc(N2CCOCC2)cc1	G9a inh 31.6µM
Cc1cc(C(=O)O)c2c(=O)n(C)c(=O)n(C)c2n1	none (no result: BAZ2B block, CtBP-E1A blk, Six1-Eya2 inh)
Cc1cc(C(=O)NNC(=O)COc2ccccc2Cl)n[nH]1	G9a inh 79µM
COc1ccccc1OC(C)C(=O)Nc1ccc(-c2nc3ccccc3s2)cc1 (stereo not given)	none (no result: CtBP-E1A blk, Six1-Eya2 inh)
Clc1nc(Cl)nc(NCCC2=CCCCC2)n1	JMJD2A Tudor inh 89µM, BAZ2B block 56µM, G9a inh inconclusive
O=c1cc(CSc2ccccc2)[nH]c(=S)[nH]1	JMJD2A Tudor inh 89.1µM, G9a inh inconclusive
CCC(C)c1ccc(OCCCCN2CCOCC2)cc1 (stereo not given)	JMJD2A Tudor inh 35µM, BAZ2B block 50µM, HP1b chromo inh inconclusive, G9a inh 10µM
CCn1c(SCC(=O)OC)nc2sc3c(c2c1=O)CCC3	JMJD2A Tudor inh 50µM, BAZ2B block 50µM, HP1b chromo inh inconclusive (no result: G9a inh)
CCCC(=O)Nc1nnc(-c2ccc3c(c2)OCCO3)o1	JMJD2A Tudor inh inconclusive, BAZ2B block 79.4µM
CCn1ncc(/C=C2/SC(=S)NC2=O)c1C	G9a inh 50µM
CC(C)c1cccc(OCCN2CCCC2)c1	JMJD2A Tudor inh 35.5µM, BAZ2B block inconclusive, HP1b chromo inh inconclusive, G9a inh 31.6µM
O=C(O)c1ccccc1N/N=C/C1=C(N2CCOCC2)C(=C\c2ccccc2)/CC1	JMJD2A Tudor inh inconclusive, BAZ2B block 50µM, HP1b chromo inh inconclusive (no result: G9a inh)
OCCOCCOCCO	none (no result: JMJD2A Tudor inh, BAZ2B block, HP1b chromo inh, CtBP-E1A blk, Six1-Eya2 inh)
CCOc1cc(N2CCOCC2)c(OCC)cc1NC(=O)c1oc2ccccc2c1C	none (no result: BAZ2B block)
CNC(C)C#Cc1c(-c2cc(OC)c(OC)c(OC)c2)noc1C (stereo not given)	JMJD2A Tudor inh inconclusive, BAZ2B block inconclusive, G9a inh 32µM
CCCCc1nn2c(=O)cc(COC(=O)c3cccc(NC(=O)CCc4ccccc4)c3)nc2s1	none (no result: CtBP-E1A blk, Six1-Eya2 inh)
COCCNCCOc1ccccc1-c1ccccc1	JMJD2A Tudor inh 14µM, BAZ2B block inconclusive, HP1b chromo inh inconclusive, G9a inh 10µM
COc1ccc(N2CCN(C(=O)c3ccc(S(=O)(=O)N4CCCC4)cc3)CC2)cc1	G9a inh 79µM
COC(=O)c1[nH]c2cc(C)ccc2c1NC(=O)CN1CCCc2ccccc21	JMJD2A Tudor inh inconclusive, BAZ2B block 45µM, G9a inh inconclusive
O=C(Nc1ccc(Cl)c(S(=O)(=O)N2CCOCC2)c1)c1cc(=O)[nH]c2ccccc12	none (no result: CtBP-E1A blk)
CN1CCCCCC1=Nc1ccccc1C#N	JMJD2A Tudor inh 1.78µM, BAZ2B block 44.7µM, HP1b chromo inh 12.6µM, G9a inh inconclusive
CCC1(c2ccccc2)NC(=O)N(CC(=O)N(CC(=O)Nc2ccccc2C(F)(F)F)Cc2ccco2)C1=O (stereo not given)	G9a inh inconclusive
Cc1ccc(Nc2ccc(N)cc2S(=O)(=O)O)cc1	BAZ2B block inconclusive, G9a inh 31.6µM (no result: CtBP-E1A blk)
CCOC(=O)c1ccc(NC(=O)C2=C(C)C(=O)OC23CCCCCC3)cc1	none (no result: CtBP-E1A blk, Six1-Eya2 inh)
Cc1ccc(-c2cc(C(=O)O)n[nH]2)o1	JMJD2A Tudor inh 25µM
CN1C(=O)/C(=C/c2ccccc2OCc2ccc(C(=O)O)cc2)NC1=S	JMJD2A Tudor inh inconclusive, BAZ2B block inconclusive, G9a inh inconclusive
O=C(CSc1ccc2nnc(-c3ccncc3)n2n1)Nc1ccc2c(c1)OCCO2	none
Cc1ccc(S(=O)(=O)N2CCCC2CNC(=O)C(=O)NC2CC2)cc1 (stereo not given)	none
O=C(Nc1ccc2c(c1)OCCO2)c1ccc2nccnc2c1	none
COc1ccc(C)cc1Nc1n[n+](-c2ccccc2)c(-c2cc([N+](=O)[O-])cc(OC)c2O)s1	JMJD2A Tudor inh inconclusive, BAZ2B block inconclusive, G9a inh 32µM
